Results on 15 compounds are retold here after PubChem BioAssay (NCATS).

Molecules are shown by their SMILES. Inconclusive results are not listed. Unmarked numbers belong to inactive results. Active and inactive are the calls of the source. Calls follow the shape of the dose curve; as a rule, active = well fitted inhibition curve with a large enough effect; inconclusive = small, poorly fitted or top-dose-only effect; inactive = flat fitted curve, though single readings scatter.
% is scaled to controls: 0 for no effect and ±100 for the full control effect; potency is read from the fitted curve at half-maximal effect.

The assay relates to HEK293. The experiment in a line: Cytotoxic Profiling of Annotated Libraries Using Quantitative High-Throughput Screening (AID 1296008). Also: nearly all actives have a fitted effect of over 60% in size. The conditions noted are these: Five cell lines viability, CellTiter-Glo ATP luminescence, 48-72 h; max response: active compounds read low. The method in brief: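 Cells exposed to compounds for 48 or 72 hr at 37 degrees Celsius. Viability read as ATP-coupled luminescence with CellTiter-Glo after 10 min at room temperature.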
On the technique in general: ATP-based viability assays read luminescence as a measure of living cells.
In the case of `CCCN(CCC)S(=O)(=O)c1ccc(C(=O)O)cc1`, the max response was 3.98%.

Take `CC(C)Cc1ccc(CC(=O)O)cc1`: the max response was -6.81%.

As for `c1ccc(CC2=NCCN2)cc1`, the max response was -22.9%.

As to `CC(C)[N+](C)(C)CC(O)COc1cccc2ccccc12` (stereo not given), the max response is -10.5%.

Turning to `CC(C)(C)NCC(O)COc1cccc2c1C[C@H](O)[C@H](O)C2` (stereo not given in full), the max response was -3.77%.

As for `OCc1ccccn1`, the max response is -1.39%.

With `Cc1cc(C)cc(OCC2CNC(=O)O2)c1` (stereo not given), the max response was 3.06%.

With `C[C@H]1O[C@@H](O[C@H]2CC[C@@]3(C)[C@H](CC[C@@H]4[C@@H]3C[C@@H](O)[C@]3(C)[C@@H](C5=CC(=O)OC5)CC[C@]43O)C2)C[C@H](O)[C@@H]1O[C@H]1C[C@H](O)[C@H](O[C@H]2C[C@H](O)[C@H](O[C@@H]3O[C@H](CO)[C@@H](O)[C@H](O)[C@H]3O)[C@@H](C)O2)[C@@H](C)O1`, the Potency is 188 nM (active).

As for `O=[N+]([O-])c1ccc(/C=N\O)o1`, the max response was -8.88%.

`CC(=O)OCC1=C(C(=O)O)N2C(=O)[C@@H](NC(=O)CSc3ccncc3)[C@H]2SC1`: the max response was 4.22%.

For `CC(=O)NCCCCCC(=O)O`, the max response was 1.53%.

For `O=C1C(CCS(=O)c2ccccc2)C(=O)N(c2ccccc2)N1c1ccccc1` (stereo not given), the max response is -3.91%.

As for `CC(=O)Nc1ccc(OCC(O)CNC(C)C)cc1` (stereo not given), the max response is 4.87%.

On to `NS(=O)(=O)c1ccc(Cl)c(S(N)(=O)=O)c1`, for which the result was inactive.

For `CC[C@H](c1ccc(O)cc1)[C@@H](CC)c1ccc(O)cc1`, the max response is -17.5%.
